For 43 molecules, Percent Effect results are on record in ChEMBL document CHEMBL3988442, “University of Dundee, Small-Polar-MMV Screening Library” (2021).

Assay [1] deals with T1, Aspartate--tRNA(Asp/Asn) ligase (Mycobacterium tuberculosis (strain ATCC 25618 / H37Rv)) (UniProt P9WFW3).
T1 sequence (whole entry): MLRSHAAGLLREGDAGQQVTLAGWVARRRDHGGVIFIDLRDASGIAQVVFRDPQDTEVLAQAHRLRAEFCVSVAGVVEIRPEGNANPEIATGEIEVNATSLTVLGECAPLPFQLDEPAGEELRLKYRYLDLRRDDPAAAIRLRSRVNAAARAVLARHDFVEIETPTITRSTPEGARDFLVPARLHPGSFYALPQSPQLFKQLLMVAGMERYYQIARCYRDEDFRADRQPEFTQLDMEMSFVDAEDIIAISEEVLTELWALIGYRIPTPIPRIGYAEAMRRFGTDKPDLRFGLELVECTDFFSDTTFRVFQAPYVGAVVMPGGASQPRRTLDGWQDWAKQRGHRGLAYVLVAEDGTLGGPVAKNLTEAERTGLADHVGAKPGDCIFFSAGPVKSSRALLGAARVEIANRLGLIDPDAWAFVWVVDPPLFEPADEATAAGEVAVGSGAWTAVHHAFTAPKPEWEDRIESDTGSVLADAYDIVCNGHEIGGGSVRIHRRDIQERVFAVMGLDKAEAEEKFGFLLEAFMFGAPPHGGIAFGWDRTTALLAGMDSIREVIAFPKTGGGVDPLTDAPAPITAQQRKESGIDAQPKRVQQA
The assay can be described thus: Assay for Asp RNA synthetase-1 from Mycobacterium tuberculosis. The settings on record: 30 µM. Also noted: scale not given: direction of the effect not stated beside the values. Format: functional.

Assay [2] has as its target Shiga toxin 2 (Escherichia coli O157:H7) (UniProt P09385+P09386). The assay can be described thus: E. coli 0.157:H7 Shiga Toxin SOP - stx2 screening assay. The assay is classed as functional. Also noted: scale not given: direction of the effect not stated beside the values. The settings on record: 30 µM.

As for `CC(C(=O)N1CCc2ccccc2C1)n1cc(Br)cn1` (stereo unspecified), the figures for the Percent Effect in assay [1] and in assay [2] were 2.59% and -59.4%, respectively.

`CC(=O)Nc1cccc(C(=O)Nc2cnc3n2CCCC3)c1`: the Percent Effect in assay [1] was 2.26%; in assay [2] it was -9.23%.

In the case of `CCN1CCC(NC(=O)CN2CCc3c(ncn3C)C2)CC1`, the Percent Effect is -4.88% in assay [1] and 19.9% in assay [2].

Take `c1cnc(OCc2nnc3n2CCN(CC2CC2)C3)nc1`: the results for the Percent Effect in assay [1] and in assay [2] were 1.75% and 4.75%, respectively.

Turning to `O=S(=O)(NCC1CCN(c2cnccn2)CC1)c1c(F)cccc1F`, the Percent Effect in assay [1] was -2.55%; in assay [2] it was 4.65%.

Consider `Cc1oc(C)c(C(=O)NCc2cccc(NC(=O)CN(C)C)c2)c1C`, for which the figures for the Percent Effect in assay [1] and in assay [2] were -5.4% and -39.7%, respectively.

Regarding `Cc1ccc(CN2CCCC23CCN(S(=O)(=O)c2ccccc2)C3)o1` (stereo unspecified), the Percent Effect in assay [1] came to 4.14%; in assay [2], 3.29%.

As to `COCc1ccccc1NC(=O)[C@@H]1CCCN1C(=O)c1ccco1`, the Percent Effect in assay [1] is -0.557%; in assay [2], -2.06%.

In the case of `CC(NC(=O)Nc1cccnc1N1CCCC1)c1nncn1C` (stereo unspecified), the Percent Effect was -2.86% in assay [1] and 7.91% in assay [2].

Turning to `Cn1cnc2c1C(COCc1cccnc1)N(Cc1ccccn1)CC2` (stereo unspecified), the Percent Effect is 2.65% in assay [1] and -18.6% in assay [2].

Regarding `Cn1cnc2c1C(COCC1CC1)CN(Cc1ccc3c(c1)OCO3)C2` (stereo unspecified), the Percent Effect is 0.999% in assay [1] and -23.1% in assay [2].

As for `CCc1cnc2c(c1NCc1cccc(OC)c1)c(=O)n(C)c(=O)n2C`, the Percent Effect in assay [1] is -0.0729%; in assay [2], -21.5%.

Turning to `Cc1ccc(C2(CN3CCCC3)CCNCC2)nc1`, the Percent Effect is -4.12% in assay [1] and -12% in assay [2].

Consider `CCC1=N[C@@]2(CC[C@@H]3CN(C(=O)NCc4ccccc4)C[C@@H]32)C(=O)N1`, for which the results for the Percent Effect in assay [1] and in assay [2] were 1.75% and 5.39%, respectively.

On to `O=C(N1CCCC1)N1CCc2ncnc(C3CCOC3)c2CC1` (stereo unspecified), for which the Percent Effect in assay [1] was -0.956%; in assay [2], -10.8%.

`Cc1cnn(C2CN(CC(=O)Nc3cccnc3)C2)c1`: the Percent Effect in assay [1] was determined as 3.91%; in assay [2] it was 11%.

For `Cc1nccnc1N1CCC2(CCCN(C3CCOCC3)C2=O)C1` (stereo unspecified), the Percent Effect in assay [1] is -1.21%; in assay [2] it was -27.2%.

On to `Cn1ncc2c(=O)[nH]c(CN3CCCC3Cc3ccccc3)nc21` (stereo unspecified), for which the Percent Effect in assay [1] was determined as 2.98%; in assay [2] it was 35.6%.

Consider `O=C(NCCCn1cncn1)N1CCCC(N2CCCC2)C1` (stereo unspecified), for which the figures for the Percent Effect in assay [1] and in assay [2] were 3.5% and 0.153%, respectively.

In the case of `COc1ccccc1[C@@H]1CN(Cc2cc(C(C)(C)C)[nH]n2)C[C@H]1C(=O)O`, the Percent Effect in assay [1] is 1.28%; in assay [2], -6.54%.

On to `CCn1ccnc1CN1CCCN(C(=O)c2sccc2C#N)CC1`, for which the results for the Percent Effect in assay [1] and in assay [2] were 1.71% and 2.81%, respectively.

Take `Cc1cnc2n(c1=O)CC(C(=O)NC1CC1)CS2` (stereo unspecified): the Percent Effect is -3.65% in assay [1] and 0.421% in assay [2].

In the case of `CCN(CC)C(=O)c1nnn(Cc2ccccc2)c1OC`, the values for the Percent Effect in assay [1] and in assay [2] were 0.348% and 3.85%, respectively.

`COCCc1noc(CN2CCc3nn(C(C)C)c(=O)cc3C2)n1`: the Percent Effect is -0.0281% in assay [1] and 19.6% in assay [2].

Consider `CC(CNCc1ccncc1)Oc1ccccn1` (stereo unspecified), for which the Percent Effect in assay [1] is -2.38%; in assay [2], -57%.

As to `CN1[C@@H](C(=O)NCC2CC2)C[C@@H]2CN(Cc3ccco3)C[C@@H]21`, the Percent Effect in assay [1] is 2.69%; in assay [2] it was -1.45%.

For the molecule `Cc1nn(C)c(N2CCOCC2)c1CNC(c1cccs1)C(C)C` (stereo unspecified), the results for the Percent Effect in assay [1] and in assay [2] were 1.8% and 25.3%, respectively.

Turning to `CC(=O)NCC(=O)N1CCN(CC2CC2)c2ncccc2C1`, the Percent Effect in assay [1] was -4.63%; in assay [2], -0.0207%.

In the case of `CC(=O)NCC(=O)N1CCn2cc(CN3CCN(C)CC3)nc2C1`, the Percent Effect in assay [1] was 1.6%; in assay [2], -27.6%.

As for `O=C(c1ccsc1)N1CCc2c(CNc3ncccn3)n[nH]c2C1`, the Percent Effect in assay [1] is -0.641%; in assay [2], -33.5%.

As to `CCCN1CCCn2nc(CNC(=O)CCc3scnc3C)cc2C1`, the figures for the Percent Effect in assay [1] and in assay [2] were -0.334% and 3.64%, respectively.

On to `CN(CC(=O)N(C)C1CCCCC1)C1CCc2ccccc21` (stereo unspecified), for which the values for the Percent Effect in assay [1] and in assay [2] were 0.433% and 34.7%, respectively.

For `CCOc1ccc(NC(=O)CN2CCN(c3nccn3C)CC2)cc1`, the Percent Effect is -3.86% in assay [1] and -64.8% in assay [2].

As to `Cc1ncsc1CN1CC[C@H]2OCC[C@@]2(C(=O)NC(C)C)C1`, the Percent Effect in assay [1] was 2.43%; in assay [2], -7.46%.

For `Cc1cc(C[C@@H]2COC[C@H]2NCc2ccccc2C(F)(F)F)on1`, the values for the Percent Effect in assay [1] and in assay [2] were 2.34% and -7.33%, respectively.

Consider `Cc1cc(N2CCN(C(=O)c3cc(Cl)c[nH]3)CC2)nc(N)n1`, for which the Percent Effect is 3.4% in assay [1] and -96.7% in assay [2].

Take `c1ccc(OCC2CC3(CCN(c4ncccn4)CC3)CO2)nc1` (stereo unspecified): the Percent Effect is 4.62% in assay [1] and -0.916% in assay [2].

As for `CCc1nc2n(n1)CC(NCc1nc(C)ccc1O)CC2` (stereo unspecified), the figures for the Percent Effect in assay [1] and in assay [2] were -1.83% and 11.7%, respectively.

On to `N#CC1(C(=O)N2CCN(Cc3cscn3)CC2)CCCC1`, for which the Percent Effect in assay [1] was -0.171%; in assay [2] it was 9.21%.

Consider `CC(=O)N1CCc2c(nc(-c3ccccn3)nc2N(C)CC(O)CO)C1` (stereo unspecified), for which the Percent Effect in assay [1] is -6.34%; in assay [2] it was 26.6%.

For the molecule `CC(C)c1cc(C(=O)N(C)Cc2cccc3ncccc23)n(C)n1`, the Percent Effect in assay [1] was -4.72%; in assay [2] it was -15%.

With `O=C(Cn1cnc(-c2ccccc2)cc1=O)Nc1ccncc1`, the figures for the Percent Effect in assay [1] and in assay [2] were -2.03% and -36.3%, respectively.

For the molecule `CCc1noc(C(C)N2CCC(N3CCCC3)CC2)n1` (stereo unspecified), the Percent Effect in assay [1] was -8.83%; in assay [2], -5.16%.
